According to PubChem BioAssay (EPA / NIEHS):
Calls of active or inactive are those of the source. How the source made its calls: active means hit-call score of the fitted dose curve at least 0.9, where 1 is the maximum; inactive means score below 0.9.

What follows are compounds tested on Vascular endothelial growth factor receptor 2 (Homo sapiens) (UniProt P35968) (assay: BSK_4H_VEGFRII: BioMAP Diversity Plus: 4H Assay for Vascular endothelial growth factor receptor 2 (VEGFR2) Biomarker Activity (AID 2283031)). Conditions: primary human endothelial cells (HUVEC); actives raise or lower the signal.
Procedure: BSK_4H is a cell-based, multiplexed-readout assay that uses umbilical vein endothelium, a human vascular primary cell, with measurements taken at 24 hours after chemical dosing in a 96-well plate.BSK_4H_VEGFRII is an assay component measured in the BSK_4H assay. It measures VEGFRII antibody related to regulation of gene expression using ELISA technology.Data from the assay component BSK_4H_VEGFRII was analyzed into 1 assay endpoint. This assay endpoint, BSK_4H_VEGFRII, was analyzed with bidirectional fitting relative to DMSO as the negative control and baseline of activity. Using a type of binding reporter, gain or loss-of-signal activity can be used to understand changes in the signaling as they relate to the gene KDR. Furthermore, this assay endpoint can be referred to as a primary readout, because this assay has produced multiple assay endpoints where this one serves a signaling function. To generalize the intended target to other relatable targets, this assay endpoint is annotated to the kinase intended target family, where the subfamily is receptor tyrosine kinase.
The levels of cell surface (or secreted, indicated by the prefix "s") biomarker endpoints were measured by ELISA. Overt cytotoxicity to cells in confluent adherent cultures (all systems other than the BT system) was assessed by measuring total protein levels using sulforhodamine B (SRB) staining in parallel cultures at the time of biomarker measurements, indicated as SRB endpoints. For proliferation assays for adherent cell types, individual cell types are cultured at sub-confluence and relative cell numbers quantified by SRB staining at time points optimized for each system (48 h: 3C and CASM3C systems; 72 h: BT and HDF3CGF systems; 96 h: SAg system). SRB was performed by staining cells with 0.1% SRB after fixation with 10% TCA and reading wells at 560 nm.Viability and proliferation of PBMC (T cells) was quantified by Alamar Blue reduction for the SAg and BT systems. For PBMC viability (referred to as PBMC Cytotoxicity within the assay endpoint names), cells were plated (75,000/well in a 96-well plate) and then chemical samples added for 1 h before addition of activators, SEB and TSST-1 (20 ng/mL final concentration each). Cells were incubated for 90 h. Then, Alamar Blue (20 uL/well) (Invitrogen, Cat DAL1100) was added for 6 h, and the plates were read with a fluorescence microplate reader at 546/580 nm (excitation/emission). For PBMC proliferation, cells were plated and activated as above but incubated for only 16 h prior to addition of Alamar Blue. Plates were read after 6 h.
OCc1c[nH]c2ccccc12 was tested, and the outcome was “inactive”.
In the case of NCC(F)(F)C(F)(F)C(F)(F)C(F)(F)F, the outcome was “inactive”.
For CCOC(N)=O, the outcome was “inactive”.
In the case of Cc1nccn1-c1ccc(Sc2cccc(C3(C(N)=O)CCOCC3)c2)cc1, the outcome was “inactive”.
In the case of Cn1c(=O)c2[nH]cnc2n(C)c1=O, the outcome was “inactive”.
In the case of COS(C)(=O)=O, the outcome was “inactive”.
In the case of OCCC(F)(F)C(F)(F)C(F)(F)C(F)(F)F, the outcome was “inactive”.
For OC(CCl)CCl, the outcome was “inactive”.
Nc1ccn([C@@H]2O[C@H](CO)[C@@H](O)[C@@H]2O)c(=O)n1 was tested, and the outcome was “inactive”.
c1ccc2c(c1)-c1cccc3c1c-2cc1ccccc13 was tested, and the outcome was “inactive”.
In the case of CCn1nc(C)c2c1C(=O)NCC(c1ccc(O)cc1)=N2, the outcome was “inactive”.
For C[C@]12C=CC(=O)C=C1CC[C@H]1[C@@H]3C[C@@H](O)[C@](O)(C(=O)CO)[C@@]3(C)C[C@H](O)[C@@]12F, the outcome was “inactive”.
OC(Cn1cncn1)(Cn1cncn1)c1ccc(F)cc1F was tested, and the outcome was “inactive”.
O=C(O)c1cccc(C(=O)O)c1 was tested, and the outcome was “inactive”.
NC(=O)NN=Cc1ccc([N+](=O)[O-])o1 was tested, and the outcome was “inactive”.
With O=S1(=O)CCCO1 the outcome was “inactive”.
For CNC(C)=O, the outcome was “inactive”.
With CCCc1ccccc1 the outcome was “inactive”.
In the case of OCC(CO)(CO)CO, the outcome was “inactive”.
With NC(=O)N(O)[C@@H]1COc2cc(OCc3ccccc3)ccc21 the outcome was “inactive”.
With C[C@@H](Oc1ccc(CNC(=O)c2cccnc2Oc2ccc3c(c2)OCO3)c(F)c1)C(=O)O the outcome was “inactive”.
With C=CCc1cc(S(=O)(=O)c2ccc(O)c(CC=C)c2)ccc1O the AC50 was 20 µM (active).
CCOc1ccc2[nH]cc(C(=O)NCc3ccccc3)c(=O)c2n1 was tested, and the outcome was “inactive”.
For OC[C@H]1O[C@@](CO)(O[C@H]2O[C@H](CO)[C@@H](O)[C@H](O)[C@H]2O)[C@@H](O)[C@@H]1O, the outcome was “inactive”.
Cn1cc[nH]c1=S was tested, and the outcome was “inactive”.
With O=C1CN(N=Cc2ccc([N+](=O)[O-])o2)C(=O)N1 the outcome was “inactive”.
With NC(=O)N1c2ccccc2C=Cc2ccccc21 the outcome was “inactive”.
In the case of CCc1cccc(CC)c1N, the outcome was “inactive”.
Cc1nc(-c2ccccn2)ncc1C(=O)Nn1cc(C)c2cc(F)ccc21 was tested, and the outcome was “inactive”.
In the case of C=CN1CCCC1=O, the outcome was “inactive”.
In the case of COCc1nnc(-c2ccc[n+]([O-])c2)n1-c1c(Cl)c(Cl)cc2[nH]c(=O)c(=O)[nH]c12, the outcome was “inactive”.
Cc1ccc(S(=O)(=O)NC(=O)NN2CCCCCC2)cc1 was tested, and the outcome was “inactive”.
NNC(=O)c1ccncc1 was tested, and the outcome was “inactive”.
For CC1(C)C(=O)N(Cl)C(=O)N1Cl, the outcome was “inactive”.
With OCc1ccccc1 the outcome was “inactive”.
CC(=O)c1ccccc1 was tested, and the outcome was “inactive”.
O=S(=O)(O)CCC(F)(F)C(F)(F)C(F)(F)C(F)(F)C(F)(F)C(F)(F)F was tested, and the outcome was “inactive”.
For c1ccc(C(O[C@@H]2CCCN(CCc3ccc4c(c3)OCO4)C2)c2ccccc2)cc1, the outcome was “inactive”.
In the case of CCCC(CCC)C(=O)O, the outcome was “inactive”.
In the case of OCCOCCOCCO, the outcome was “inactive”.
